Laboratory results: PubChem BioAssay AID2515 (National Center for Advancing Translational Sciences (NCATS), 2010)
Records with an inconclusive call do not appear. Activity calls are given as the source filed them. Calls come from the whole dose curve; as a rule, active = well fitted inhibition curve with a large enough effect; inconclusive = small, poorly fitted or top-dose-only effect; inactive = flat fitted curve, though single readings scatter.

Target: Luciferin 4-monooxygenase (Photinus pyralis) (UniProt P08659)
Sequence (P08659 whole entry, looked up, canonical isoform): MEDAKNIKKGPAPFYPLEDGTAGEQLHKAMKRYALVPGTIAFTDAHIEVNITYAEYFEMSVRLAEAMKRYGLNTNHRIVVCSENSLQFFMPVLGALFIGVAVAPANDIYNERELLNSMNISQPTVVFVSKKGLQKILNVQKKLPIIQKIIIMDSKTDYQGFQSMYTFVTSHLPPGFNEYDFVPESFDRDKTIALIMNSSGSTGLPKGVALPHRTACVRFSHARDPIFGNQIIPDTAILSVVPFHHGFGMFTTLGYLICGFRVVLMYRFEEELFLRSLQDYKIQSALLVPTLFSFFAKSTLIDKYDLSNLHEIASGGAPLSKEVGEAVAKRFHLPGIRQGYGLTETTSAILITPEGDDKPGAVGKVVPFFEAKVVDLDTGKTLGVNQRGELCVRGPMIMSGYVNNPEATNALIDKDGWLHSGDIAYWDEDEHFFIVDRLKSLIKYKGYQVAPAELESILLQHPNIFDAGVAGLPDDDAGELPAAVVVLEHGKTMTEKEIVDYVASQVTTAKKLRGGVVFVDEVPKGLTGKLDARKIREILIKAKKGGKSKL
Assay: Counterscreen Assay for Enhancers of SMN2 Splice Variant Expression: Interaction with Luciferase Reporter for Probe SAR
Conditions: purified firefly luciferase, luminescence inhibition
From the text: NIH Chemical Genomics Center [NCGC] NIH Molecular Libraries Probe Production centers Network [MLPCN] MLPCN Grant: R03 MH084179-01 Assay Submitter (PI): Elliot Androphy NCGC Assay Overview: Spinal muscular atrophy (SMA) is caused by insufficient levels of the survival motor neuron protein SMN. The SMN locus on chromosome 5q13 contains two inverted copies of SMN called SMN1 and SMN2 which are 99% identical at the amino acid level. SMN1 is a fully functional protein and SMN2 skips exon 7 90% of the time. Skipping of exon 7 produces non-functional protein product. 10% of the SMN2 protein includes exon 7 and is fully functional. In the SMA disease state, mutations in the SMN1 locus are the cause of the disease state. […]
NCGC Assay Protocol Summary: The primary screen utilizes a luciferase reporter gene assay, combining the promoter and splicing based cassettes in tandem with the major portion of the native SMN1 cDNA, and then transfected into HEK293 cells. […] Sequence, Parameter, Value, Description (1) Reagent, 2.5 uL, Enzyme in buffer (note A) (2) Compound, 23 nL, From stock solutions (3) Time, 5 minutes, Room temp (4) Reagent#2.5 ul, Luciferase detection reagent (note B) (5) Detector, 1 sec integrate, Luminescent read on Viewlux (note C) Sigma enzyme (1 mg) considered to be MW 61,000 diluted in 357 ul assay buffer to 50 uM stock. […]

In the case of `Brc1ccc(-c2csc(N3CCCCC3)n2)cc1`, the Potency is reported as 17.9 µM (active).
